Laboratory results as given in ChEMBL document CHEMBL2218924, “A broad activity screen in support of a chemogenomic map for kinase signalling research and drug discovery” (Biochem J, 2013).

Legend:
[1] = biological target: T1, Cyclin-dependent kinase 5/CDK5 activator 1 (Homo sapiens) (UniProt Q00535+Q15078); conditions: at 1 µM
[2] = biological target: T1, Cyclin-dependent kinase 5/CDK5 activator 1 (Homo sapiens); conditions: at 10 µM
[3] = biological target: T1, Cyclin-dependent kinase 5/CDK5 activator 1 (Homo sapiens); conditions: at 1 µM; remark: listed apart in the source
[4] = biological target: T1, Cyclin-dependent kinase 5/CDK5 activator 1 (Homo sapiens); conditions: at 10 µM; remark: listed apart in the source
[5] = biological target: T2, CDK6/cyclin D3 (Homo sapiens) (UniProt P30281+Q00534); conditions: at 1 µM
[6] = biological target: T2, CDK6/cyclin D3 (Homo sapiens); conditions: at 10 µM
[7] = biological target: T3, Cyclin-dependent kinase 7/ cyclin H (Homo sapiens) (UniProt P51946+P50613); conditions: at 1 µM
[8] = biological target: T3, Cyclin-dependent kinase 7/ cyclin H (Homo sapiens); conditions: at 10 µM
[9] = biological target: T4, CDK9/cyclin T1 (Homo sapiens) (UniProt O60563+P50750); conditions: at 10 µM
[10] = biological target: T5, Serine/threonine-protein kinase Chk1 (Homo sapiens) (UniProt O14757); conditions: at 1 µM
T5 sequence (whole entry): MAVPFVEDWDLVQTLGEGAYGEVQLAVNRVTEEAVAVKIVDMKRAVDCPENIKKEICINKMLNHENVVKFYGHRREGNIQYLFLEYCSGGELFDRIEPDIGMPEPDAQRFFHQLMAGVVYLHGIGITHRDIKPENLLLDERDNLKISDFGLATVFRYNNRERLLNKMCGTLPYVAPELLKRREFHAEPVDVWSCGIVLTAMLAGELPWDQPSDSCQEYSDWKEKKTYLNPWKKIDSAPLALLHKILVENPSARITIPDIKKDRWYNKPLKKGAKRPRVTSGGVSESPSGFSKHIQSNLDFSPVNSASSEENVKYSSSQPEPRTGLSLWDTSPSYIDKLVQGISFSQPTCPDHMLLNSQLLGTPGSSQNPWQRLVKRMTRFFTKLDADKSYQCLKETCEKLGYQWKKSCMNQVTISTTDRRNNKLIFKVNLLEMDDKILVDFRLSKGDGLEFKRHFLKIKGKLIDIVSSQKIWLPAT

[11] = biological target: T5, Serine/threonine-protein kinase Chk1 (Homo sapiens); conditions: at 10 µM
[12] = biological target: Serine/threonine-protein kinase Chk2 (Homo sapiens) (UniProt O96017); conditions: at 1 µM
[13] = biological target: Serine/threonine-protein kinase Chk2 (Homo sapiens) (UniProt O96017); conditions: at 10 µM
[14] = biological target: Casein kinase I isoform delta (Homo sapiens) (UniProt P48730); conditions: at 1 µM
[15] = biological target: Casein kinase I isoform delta (Homo sapiens) (UniProt P48730); conditions: at 10 µM
[16] = biological target: T4, CDK9/cyclin T1 (Homo sapiens); conditions: at 1 µM
[17] = biological target: Casein kinase I isoform gamma-1 (Homo sapiens) (UniProt Q9HCP0); conditions: at 1 µM
[18] = biological target: Casein kinase I isoform gamma-1 (Homo sapiens) (UniProt Q9HCP0); conditions: at 10 µM
[19] = biological target: T6, CDK3/cyclin E (Homo sapiens) (UniProt P24864+O96020+Q00526); conditions: at 10 µM
[20] = biological target: T6, CDK3/cyclin E (Homo sapiens); conditions: at 1 µM

Sequence of Casein kinase I isoform gamma-1 (Homo sapiens) (Q9HCP0 whole entry, looked up, canonical isoform): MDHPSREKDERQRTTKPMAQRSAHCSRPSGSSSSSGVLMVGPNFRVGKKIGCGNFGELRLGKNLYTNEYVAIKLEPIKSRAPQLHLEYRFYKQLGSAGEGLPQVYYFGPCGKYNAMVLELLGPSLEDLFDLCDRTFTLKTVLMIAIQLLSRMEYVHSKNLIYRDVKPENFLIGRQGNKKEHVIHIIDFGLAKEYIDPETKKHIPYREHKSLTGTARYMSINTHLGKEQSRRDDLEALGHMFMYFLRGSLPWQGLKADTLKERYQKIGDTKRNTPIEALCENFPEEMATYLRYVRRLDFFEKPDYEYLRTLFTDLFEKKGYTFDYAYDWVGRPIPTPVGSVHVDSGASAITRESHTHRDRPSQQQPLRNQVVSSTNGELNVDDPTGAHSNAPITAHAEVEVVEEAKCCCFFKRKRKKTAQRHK
T6 sequence (O96020 whole entry, looked up): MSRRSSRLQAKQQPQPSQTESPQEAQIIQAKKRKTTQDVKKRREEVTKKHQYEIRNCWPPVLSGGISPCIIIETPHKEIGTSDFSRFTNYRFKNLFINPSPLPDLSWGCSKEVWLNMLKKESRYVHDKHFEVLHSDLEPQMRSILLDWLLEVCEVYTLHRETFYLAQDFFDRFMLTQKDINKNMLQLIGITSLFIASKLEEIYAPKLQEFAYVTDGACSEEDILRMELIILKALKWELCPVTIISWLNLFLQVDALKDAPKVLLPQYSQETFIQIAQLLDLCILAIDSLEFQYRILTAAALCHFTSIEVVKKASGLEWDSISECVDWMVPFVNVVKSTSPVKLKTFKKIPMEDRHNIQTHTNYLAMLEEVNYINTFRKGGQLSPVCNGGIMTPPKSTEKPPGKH
T6 sequence (P24864 whole entry, looked up): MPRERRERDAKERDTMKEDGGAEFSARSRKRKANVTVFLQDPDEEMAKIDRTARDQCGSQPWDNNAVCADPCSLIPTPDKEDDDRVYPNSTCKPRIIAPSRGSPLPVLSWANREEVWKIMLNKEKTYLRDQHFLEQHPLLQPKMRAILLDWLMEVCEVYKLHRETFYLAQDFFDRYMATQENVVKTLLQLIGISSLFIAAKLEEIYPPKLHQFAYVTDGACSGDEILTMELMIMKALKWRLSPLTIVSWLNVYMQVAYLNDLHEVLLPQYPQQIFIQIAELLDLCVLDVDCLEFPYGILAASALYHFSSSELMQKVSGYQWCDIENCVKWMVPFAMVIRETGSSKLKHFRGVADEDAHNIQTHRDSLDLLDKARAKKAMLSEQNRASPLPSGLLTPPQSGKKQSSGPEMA
T6 sequence (Q00526 whole entry, looked up): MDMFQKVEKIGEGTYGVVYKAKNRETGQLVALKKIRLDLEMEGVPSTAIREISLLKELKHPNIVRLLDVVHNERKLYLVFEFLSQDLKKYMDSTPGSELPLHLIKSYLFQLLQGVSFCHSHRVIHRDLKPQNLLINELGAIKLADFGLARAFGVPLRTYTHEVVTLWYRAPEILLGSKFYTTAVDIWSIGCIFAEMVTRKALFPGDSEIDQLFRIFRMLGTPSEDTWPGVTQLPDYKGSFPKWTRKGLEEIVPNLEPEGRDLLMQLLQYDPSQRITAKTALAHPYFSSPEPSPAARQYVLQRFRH
Sequence of Casein kinase I isoform delta (Homo sapiens) (P48730 whole entry, looked up, canonical isoform): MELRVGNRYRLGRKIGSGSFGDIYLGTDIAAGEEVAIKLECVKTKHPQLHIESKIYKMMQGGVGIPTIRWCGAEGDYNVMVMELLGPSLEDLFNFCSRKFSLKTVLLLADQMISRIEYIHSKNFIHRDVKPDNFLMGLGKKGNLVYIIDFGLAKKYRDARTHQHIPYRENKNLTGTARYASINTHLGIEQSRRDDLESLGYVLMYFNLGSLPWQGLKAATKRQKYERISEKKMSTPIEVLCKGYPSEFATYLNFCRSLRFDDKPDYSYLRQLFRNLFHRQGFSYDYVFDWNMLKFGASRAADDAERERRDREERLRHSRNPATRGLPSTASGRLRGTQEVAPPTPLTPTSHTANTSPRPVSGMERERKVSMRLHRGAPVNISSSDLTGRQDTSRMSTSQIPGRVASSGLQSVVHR
T1 sequence (Q00535 whole entry): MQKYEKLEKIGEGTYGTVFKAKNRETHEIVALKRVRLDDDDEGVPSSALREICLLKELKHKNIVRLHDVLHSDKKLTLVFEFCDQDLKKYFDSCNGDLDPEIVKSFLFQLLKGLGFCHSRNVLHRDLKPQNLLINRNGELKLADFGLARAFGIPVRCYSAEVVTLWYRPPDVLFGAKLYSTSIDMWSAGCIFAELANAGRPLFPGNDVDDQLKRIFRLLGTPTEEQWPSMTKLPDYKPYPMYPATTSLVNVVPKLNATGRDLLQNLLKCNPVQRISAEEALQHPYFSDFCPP
T1 sequence (Q15078 99-307 partner limits assumed): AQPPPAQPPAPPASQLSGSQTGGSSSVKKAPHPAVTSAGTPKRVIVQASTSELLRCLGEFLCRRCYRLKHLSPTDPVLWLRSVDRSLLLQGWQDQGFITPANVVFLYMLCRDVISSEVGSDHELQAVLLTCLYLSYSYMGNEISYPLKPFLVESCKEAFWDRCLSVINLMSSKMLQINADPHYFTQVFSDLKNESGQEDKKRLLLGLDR
Sequence of Serine/threonine-protein kinase Chk2 (Homo sapiens) (O96017 whole entry, canonical isoform): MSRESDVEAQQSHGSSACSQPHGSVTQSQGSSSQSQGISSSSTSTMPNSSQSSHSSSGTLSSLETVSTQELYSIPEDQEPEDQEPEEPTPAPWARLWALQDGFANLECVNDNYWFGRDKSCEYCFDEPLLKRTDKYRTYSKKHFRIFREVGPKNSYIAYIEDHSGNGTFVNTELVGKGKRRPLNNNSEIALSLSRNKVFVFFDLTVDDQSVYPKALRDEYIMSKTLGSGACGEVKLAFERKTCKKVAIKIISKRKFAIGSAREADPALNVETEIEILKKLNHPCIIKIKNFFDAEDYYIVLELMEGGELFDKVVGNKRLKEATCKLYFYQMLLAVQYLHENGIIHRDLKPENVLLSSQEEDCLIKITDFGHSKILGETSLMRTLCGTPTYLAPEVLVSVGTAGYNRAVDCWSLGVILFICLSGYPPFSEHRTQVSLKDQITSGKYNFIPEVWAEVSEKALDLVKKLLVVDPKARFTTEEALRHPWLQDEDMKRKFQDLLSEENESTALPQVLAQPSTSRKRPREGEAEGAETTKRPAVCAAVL

Structure (SMILES): Cn1c2ccccc2c2c3c(c4c5ccccc5n(CCC#N)c4c21)CNC3=O
- residual activity [1]: 5%
- residual activity [2]: 4%
- residual activity [3]: 3%
- residual activity [4]: 6%
- residual activity [5]: 48%
- residual activity [6]: 38%
- residual activity [7]: 74%
- residual activity [8]: 79%
- residual activity [9]: 36%
- residual activity [10]: 2%
- residual activity [11]: 0%
- residual activity [12]: 25%
- residual activity [13]: 15%
- residual activity [14]: 70%
- residual activity [15]: 48%

Structure (SMILES): CCN(CC)CCNC(=O)c1c(C)[nH]c(/C=C2\C(=O)Nc3ccc(Cl)cc32)c1C
- residual activity [1]: 77%
- residual activity [2]: 22%
- residual activity [3]: 72%
- residual activity [4]: 28%
- residual activity [5]: 70%
- residual activity [6]: 13%
- residual activity [7]: 15%
- residual activity [8]: 2%
- residual activity [16]: 48%
- residual activity [9]: 13%
- residual activity [10]: 24%
- residual activity [11]: 3%
- residual activity [12]: 6%
- residual activity [13]: 1%
- residual activity [17]: 64%
- residual activity [18]: 14%
- residual activity [14]: 23%
- residual activity [15]: 5%

Structure (SMILES): O=C1Cc2c([nH]c3ccc([N+](=O)[O-])cc23)-c2ccccc2N1
- residual activity [19]: 6%
- residual activity [1]: 9%
- residual activity [2]: 6%
- residual activity [3]: 6%
- residual activity [4]: 6%
- residual activity [5]: 60%
- residual activity [6]: 26%
- residual activity [16]: 1%
- residual activity [9]: 2%
- residual activity [10]: 39%
- residual activity [12]: 3%
- residual activity [13]: 1%

Structure (SMILES): Cc1cc(C)c(/C=C2\C(=O)Nc3ccccc32)[nH]1
- residual activity [19]: 69%
- residual activity [6]: 60%
- residual activity [7]: 64%
- residual activity [8]: 32%
- residual activity [16]: 100%
- residual activity [9]: 78%
- residual activity [10]: 72%
- residual activity [11]: 38%
- residual activity [12]: 18%
- residual activity [13]: 3%
- residual activity [14]: 13%
- residual activity [15]: 2%

Structure (SMILES): O=c1c(-c2ccc(F)cc2)c(-c2ccncc2)[nH]n1-c1ccc(Cl)cc1
- residual activity [16]: 100%
- residual activity [9]: 100%
- residual activity [12]: 43%
- residual activity [13]: 33%
- residual activity [18]: 62%
- residual activity [14]: 44%
- residual activity [15]: 5%

Structure (SMILES): COc1ccc(Cl)cc1NC(=O)Nc1cc(C)nc2ccccc12
- residual activity [20]: 93%
- residual activity [19]: 91%
- residual activity [4]: 77%
- residual activity [5]: 95%
- residual activity [6]: 83%
- residual activity [7]: 80%
- residual activity [8]: 90%
- residual activity [10]: 86%
- residual activity [11]: 81%
- residual activity [12]: 85%
- residual activity [17]: 94%
- residual activity [18]: 100%

Structure (SMILES): Nc1nccc(-c2c(-c3ccc(F)cc3)ncn2C2CCNCC2)n1
- residual activity [7]: 100%
- residual activity [8]: 68%
- residual activity [17]: 72%
- residual activity [18]: 21%

Structure (SMILES): COc1cc2ncnc(Nc3cccc(Cl)c3)c2cc1OC
- residual activity [20]: 105%
- residual activity [1]: 113%
- residual activity [2]: 107%
- residual activity [6]: 100%
- residual activity [9]: 71%
- residual activity [11]: 89%
- residual activity [12]: 79%
- residual activity [13]: 42%
- residual activity [17]: 100%
- residual activity [18]: 81%
- residual activity [14]: 87%
- residual activity [15]: 62%

Structure (SMILES): COc1ccc(CNC(=O)Nc2ncc([N+](=O)[O-])s2)cc1
- residual activity [20]: 68%
- residual activity [19]: 26%
- residual activity [8]: 69%
- residual activity [9]: 5%
- residual activity [13]: 77%

Structure (SMILES): O=S(=O)(c1cccc2cnccc12)N1CCCNCC1
- residual activity [16]: 81%
- residual activity [9]: 29%
- residual activity [13]: 54%
- residual activity [17]: 124%
- residual activity [18]: 100%

Structure (SMILES): Nc1ncnc2[nH]nc(Nc3ccc(F)cc3)c12
- residual activity [19]: 39%
- residual activity [1]: 98%
- residual activity [3]: 110%
- residual activity [5]: 107%
- residual activity [6]: 78%
- residual activity [7]: 98%
- residual activity [16]: 80%
- residual activity [9]: 36%
- residual activity [11]: 60%
- residual activity [12]: 73%
- residual activity [13]: 59%
- residual activity [18]: 66%
- residual activity [14]: 42%
- residual activity [15]: 7%

Structure (SMILES): O=C1Cc2c([nH]c3ccc(Br)cc23)-c2ccccc2N1
- residual activity [20]: 54%
- residual activity [19]: 9%
- residual activity [3]: 47%
- residual activity [4]: 9%
- residual activity [5]: 78%
- residual activity [6]: 30%
- residual activity [7]: 91%
- residual activity [8]: 80%
- residual activity [10]: 77%
- residual activity [11]: 53%
- residual activity [18]: 71%
- residual activity [14]: 80%
- residual activity [15]: 68%

Structure (SMILES): COc1cc2nccc(Oc3ccc(NC(=O)Nc4cc(C)on4)c(Cl)c3)c2cc1OC
- residual activity [5]: 96%
- residual activity [6]: 99%
- residual activity [7]: 99%
- residual activity [8]: 107%
- residual activity [9]: 72%
- residual activity [12]: 79%
- residual activity [13]: 30%

Structure (SMILES): N#Cc1c(NC(=O)c2cccc3ccccc23)sc2c1CCCC2
- residual activity [6]: 90%
- residual activity [16]: 99%
- residual activity [9]: 100%
- residual activity [13]: 76%
- residual activity [14]: 83%
- residual activity [15]: 77%

Structure (SMILES): O=S(=O)(NCCNC/C=C/c1ccc(Br)cc1)c1cccc2cnccc12
- residual activity [19]: 59%
- residual activity [4]: 63%
- residual activity [8]: 41%
- residual activity [16]: 72%
- residual activity [9]: 41%
- residual activity [10]: 81%
- residual activity [11]: 44%
- residual activity [12]: 81%
- residual activity [13]: 27%

Structure (SMILES): O=C(Nc1ccc(Cl)cc1)c1ccccc1NCc1ccncc1
- residual activity [5]: 102%
- residual activity [6]: 102%
- residual activity [8]: 124%

Structure (SMILES): NCCNc1ncc(C(N)=O)c(Nc2cccc(C(F)(F)F)c2)n1
- residual activity [1]: 77%
- residual activity [2]: 25%
- residual activity [3]: 70%
- residual activity [4]: 33%
- residual activity [7]: 78%
- residual activity [8]: 49%
- residual activity [16]: 73%
- residual activity [9]: 21%
- residual activity [10]: 66%
- residual activity [11]: 27%
- residual activity [12]: 15%
- residual activity [13]: 2%
- residual activity [14]: 79%
- residual activity [15]: 58%

Structure (SMILES): O=C1Nc2ccccc2/C1=C\c1c(Cl)[nH]c2ccccc12
- residual activity [19]: 55%
- residual activity [2]: 40%
- residual activity [4]: 40%
- residual activity [6]: 32%
- residual activity [8]: 59%
- residual activity [16]: 80%
- residual activity [9]: 34%
- residual activity [12]: 75%
- residual activity [13]: 41%
- residual activity [14]: 85%
- residual activity [15]: 51%

Structure (SMILES): CCN1/C(=C/C(C)=O)Sc2ccc(OC)cc21
- residual activity [20]: 82%
- residual activity [19]: 80%
- residual activity [4]: 71%
- residual activity [7]: 82%
- residual activity [8]: 81%
- residual activity [17]: 69%
- residual activity [18]: 21%
- residual activity [14]: 29%
- residual activity [15]: 4%

Structure (SMILES): CN([C@@H](Cc1ccc(OS(=O)(=O)c2cccc3cnccc23)cc1)C(=O)N1CCN(c2ccccc2)CC1)S(=O)(=O)c1cccc2cnccc12
- residual activity [13]: 79%
- residual activity [18]: 73%

Structure (SMILES): CCOC(=O)c1c(C)[nH]c(/C=C2\C(=O)Nc3ccccc32)c1C
- residual activity [20]: 100%
- residual activity [19]: 90%
- residual activity [5]: 93%
- residual activity [6]: 95%
- residual activity [10]: 90%
- residual activity [11]: 92%
- residual activity [12]: 45%
- residual activity [13]: 34%
- residual activity [17]: 88%
- residual activity [18]: 81%
- residual activity [14]: 77%
- residual activity [15]: 62%

Structure (SMILES): Fc1ccc(-c2nc3n(c2-c2ccncc2)CCS3)cc1
- residual activity [5]: 124%
- residual activity [12]: 92%
- residual activity [13]: 88%
- residual activity [17]: 86%
- residual activity [18]: 28%
- residual activity [14]: 3%
- residual activity [15]: 1%

Structure (SMILES): COc1ccc(-c2cnc3c(-c4ccsc4)cnn3c2)cc1
- residual activity [20]: 85%
- residual activity [2]: 88%
- residual activity [3]: 85%
- residual activity [5]: 85%
- residual activity [6]: 96%
- residual activity [7]: 90%
- residual activity [10]: 87%
- residual activity [11]: 95%
- residual activity [17]: 98%
- residual activity [18]: 92%
